Compound activity: PubChem BioAssay, several laboratories
Rows were chosen to be rich in hits. Some 0.74% of all compounds tested hit in one or more screens of this group.
PLK1 kinase inh = PLK1 (human) kinase inhibition; P53350; recombinant PLK1 kinase, TR-FRET peptide phosphorylation; inhibition, % at 10 µM; 0.53% of 97,000 active; AID 619;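 active = inhibition of 50% or more in the single-concentration screen; inactive = inhibition below 50%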
Target sequence (P53350 whole entry, looked up): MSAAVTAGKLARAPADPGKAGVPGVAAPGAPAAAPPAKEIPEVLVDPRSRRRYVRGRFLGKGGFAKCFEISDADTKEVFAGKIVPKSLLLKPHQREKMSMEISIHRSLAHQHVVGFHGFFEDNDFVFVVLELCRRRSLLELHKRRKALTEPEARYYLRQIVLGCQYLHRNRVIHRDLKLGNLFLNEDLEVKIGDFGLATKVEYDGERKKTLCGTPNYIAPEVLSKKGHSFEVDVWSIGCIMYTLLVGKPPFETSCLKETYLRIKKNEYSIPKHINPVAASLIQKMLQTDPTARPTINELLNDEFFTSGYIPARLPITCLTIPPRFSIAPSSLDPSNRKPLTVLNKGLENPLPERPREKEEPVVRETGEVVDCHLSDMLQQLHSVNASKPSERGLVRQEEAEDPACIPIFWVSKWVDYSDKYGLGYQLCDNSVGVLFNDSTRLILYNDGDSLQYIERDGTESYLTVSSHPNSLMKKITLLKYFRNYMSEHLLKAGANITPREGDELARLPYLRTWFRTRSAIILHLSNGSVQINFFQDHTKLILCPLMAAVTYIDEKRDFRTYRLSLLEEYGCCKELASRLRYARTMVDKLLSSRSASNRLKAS
ROCK2 blocker = blocks human Rho kinase 2 activity; O75116; purified ROCK2, Kinase-Glo ATP depletion luminescence; inhibition, % at 6 µM; 0.35% of 60,000 active; AID 604;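 active = inhibition above the screen-wide mean inhibition plus 3 SD, cut at about 18% in these data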
Plk1 PBD FP = inhibitors of human Plk1 polo box domain binding | P53350 | Plk1 PBD phosphopeptide binding, fluorescence polarization | inhibition, %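 (tested at about 20 µM)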 | 0.13% of 97,000 active | AID 693; in the data active = inhibition above about 34%, passing the limit was not always enough
PKA inh = inhibitors of human protein kinase A; P17612; PKA Kemptide phosphorylation, Kinase-Glo ATP luminescence; inhibition, % at 6 µM; 0.1% of 65,000 active; AID 524;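 active = inhibition above the screen-wide mean inhibition plus 3 SD, cut at about 21% in these data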
A number is an active result; n = inactive; x = not tested or not shown.

SMILES | PLK1 kinase inh | ROCK2 blocker | Plk1 PBD FP | PKA inh
CCC(=O)Nc1ccc(C(=O)Cn2nc(C(=O)O)c3ccccc3c2=O)cc1 | x | 32.6 | x | n
O=C(CSc1nnc(CNc2ccc(Cl)cc2)o1)Nc1nc2ccccc2s1 | 55.8 | n | n | n
COc1cc2c(cc1OC)C1=C(C#N)CC/C(=N\S(=O)(=O)c3ccccc3)N1CC2 | 61.4 | n | n | n
O=C(Nn1c(=S)[nH]c2ccccc2c1=O)c1ccncc1 | n | 19.5 | n | n
CC(C)(C)C(=O)c1sc(Nc2ccccc2)nc1N | n | 27.2 | n | n
CCC1CCCCN1c1nc(-c2cccc(OC)c2O)nc2ccccc12 (stereo not drawn) | n | n | n | n
O=C1c2ccccc2C(Nc2ccc3c(c2)OCCO3)N1Cc1ccc2c(c1)OCO2 (stereo not drawn) | n | n | n | n
C=CCNC(=O)c1onc(CSc2ccc(F)cc2)c1C(=O)NCCOC | n | x | n | x
CN1c2ccsc2C(O)=C(C(=S)Nc2ccc(F)c(Cl)c2)S1(=O)=O | n | x | n | x
CCOC(=O)c1c(C)[nH]c(C)c1C(=O)COC(=O)c1ccc(Cl)c(S(N)(=O)=O)c1 | n | x | n | x
CCOc1ccc(N(CC(=O)NCc2ccc(F)cc2)S(=O)(=O)c2c(C)noc2C)cc1 | 67.1 | n | n | n
COc1cccc(-c2nc(CS(=O)CC(=O)NC3CCCC3)c(C)o2)c1 (stereo not drawn) | 66.4 | n | n | n
Clc1ccc(CN2CCN(c3ncnc4scc(-c5cccs5)c34)CC2)cc1 | 62.2 | x | n | x
c1ccc(Cn2ncc3c2ncn2c(-c4ccncc4)nnc32)cc1 | x | n | x | 76.5
COc1ccccc1S(=O)(=O)Cc1ccc(C(=O)N2CCN(c3ccc(C)cc3)C(C)C2)o1 (stereo not drawn) | x | n | x | n
CCOC(=O)c1ccccc1NC(=O)CN(c1ccccc1C)S(C)(=O)=O | n | x | n | x
CCC1CCC(NC2CCCCNC2=O)CC1 (stereo not drawn) | n | n | n | n
CC1(C)CC(=O)C=C(OC(=O)c2ccc(Cl)cc2)C1 | n | x | n | x
O=C(Cn1nc(Cc2cccnc2)c2ccccc2c1=O)N1CCN(C(=O)c2ccco2)CC1 | 61.5 | n | n | n
Cc1nc(Cl)c(C(=O)NC(=O)Nc2cccc(C(F)(F)F)c2)c(C)c1[N+](=O)[O-] | n | x | n | x
CCOC(=O)C1CCCN(C(=O)c2cc(Nc3ccc(OC)cc3)nc3ccccc23)C1 (stereo not drawn) | n | x | n | x
c1ccc(-c2nnc(-c3ccccc3)c(-c3c[nH]c4ccccc34)n2)cc1 | n | x | n | x
COc1cc(CCN2C(=O)c3cccc4cccc(c34)C2=O)c(S(=O)(=O)NCCCO)cc1OC | n | x | n | x
O=C(NC1CCCCC1)C(c1ccc(F)cc1)N(Cc1ccc2c(c1)OCO2)C(=O)c1cnsn1 (stereo not drawn) | n | x | n | x
CC(=O)c1ccc(OCC(O)CN2CCN(CC(O)COc3ccc(C(C)=O)cc3)CC2)cc1 (stereo not drawn) | n | x | n | x
SMILES | PLK1 kinase inh | ROCK2 blocker | Plk1 PBD FP | PKA inh
Cc1cccc2sc(NC(=O)C3c4ccccc4Oc4ccccc43)nc12 | n | x | n | x
CC(=O)c1ccc(OCC(O)CN2CCN(c3ccccn3)CC2)cc1 (stereo not drawn) | 69.4 | n | n | n
O=C(CCN1CCCCC1)Nn1c(=S)[nH]c2ccccc2c1=O | n | n | n | n
CCSC1=C(C#N)C(c2cccc(Br)c2)CC(=O)N1 (stereo not drawn) | n | n | n | n
COc1ccc(-c2nnc(SCC(=O)NCc3cccs3)n2CC(C)C)cc1 | n | x | n | x
CC(=O)Nc1ccc(S(=O)(=O)NCc2ccc3c(c2)cc(C)n3C)cc1 | 61.5 | n | n | n
CCCCc1nc2n[nH]c(N)c2c2c1CCCC2 | 57.5 | n | n | n
COc1ccc(CNc2nc3c(c(C(F)(F)F)n2)CCCCC3)cc1 | x | x | x | n
CCOC(=O)C1CCN(CC(O)COc2ccc(C(C)=O)cc2)CC1 (stereo not drawn) | 65.5 | n | n | n
O=C(COc1cccc(NC(=O)c2cccc([N+](=O)[O-])c2)c1)c1ccc(Br)cc1 | n | x | n | x
CCOC(=O)c1sc2ncnc(OC)c2c1C | n | n | n | n
COc1cccc(C2CC(=O)NC(SC)=C2C#N)c1 (stereo not drawn) | 68.6 | n | n | n
CC(=O)c1ccc(OCC(O)COc2ccc(C(C)=O)cc2)cc1 | n | 18.6 | n | n
Cc1ccc(-c2nc(CS(=O)CC(=O)NC3CCC(C)CC3)c(C)o2)cc1 (stereo not drawn) | 64.7 | n | n | n
OC(COc1c(Cl)cc(Cl)cc1Cl)CN1CCCCC1 (stereo not drawn) | 54.2 | n | n | n
CCCCCc1ccc(S(=O)(=O)NCCc2ccncc2)cc1 | n | x | n | x
Cc1cc2cc(CNS(=O)(=O)c3ccc4ccccc4c3)ccc2n1C | n | x | n | x
CCC1CCCCN1c1nc(-c2ccncc2)nc2ccccc12 (stereo not drawn) | n | n | n | 61.5
c1ccc(Cn2ncc3c2ncn2nc(-c4ccncc4)nc32)cc1 | x | n | x | 48.5
COc1cc(C(=O)NCCOc2cc(C)cc(C)c2)c(Br)c(OC)c1OC | n | x | n | x
CCN(CC)S(=O)(=O)c1ccc(NC2c3ccccc3C(=O)N2Cc2ccc3c(c2)OCO3)cc1 (stereo not drawn) | 66.2 | n | n | n
COc1ccc(-c2nc(CS(=O)CC(=O)NC3CCCc4ccccc43)c(C)o2)cc1OC (stereo not drawn) | 69.0 | n | n | n
COc1nnc(-c2ccc(N3CCCCC3)c(NC(C)=O)c2)c2ccccc12 | n | x | n | x
CCOC(=O)C1CCN(C(=O)CS(=O)Cc2nc(-c3ccc(C)cc3)oc2C)CC1 (stereo not drawn) | n | n | n | n
Cc1cccc(-c2nc(CS(=O)CC(=O)N3CCN(C)CC3)c(C)o2)c1 (stereo not drawn) | 56.9 | n | n | n
SMILES | PLK1 kinase inh | ROCK2 blocker | Plk1 PBD FP | PKA inh
CCc1nc(SCC(=O)N2CCC(C)CC2)c2c(=O)n(C)c(=O)n(C)c2n1 | 67.7 | n | n | n
O=C(c1cc2ccccc2cc1OCC(O)CN1CCCCC1)N1CCCCC1 (stereo not drawn) | 66.0 | n | n | n
Cc1cccc2cc(=O)[nH]c(C)c12 | n | 18.4 | n | n
CCN(CC)CC#CCC(C)(c1ccccc1)c1ccccc1 | n | x | n | x
On1c2c(c3c4nonc4ccc31)CCCC2 | 50.9 | x | n | x
COc1cccc(NC(=O)C2CCCN(S(=O)(=O)c3cccc4cccnc34)C2)c1 (stereo not drawn) | n | n | n | n
COc1ccc2cc(C#N)c(SCC(=O)N3CCCC3)nc2c1 | n | n | n | n
O=C1CN(C(=O)CN2CCCC2)C(c2ccccc2)c2cc(Br)ccc2N1 (stereo not drawn) | n | n | n | n
COc1cc2c(cc1OC)C1=C(C#N)CCC(=O)N1CC2 | n | n | n | n
CCOc1ccc(N(CC(=O)NCc2cccs2)S(=O)(=O)c2c(C)noc2C)cc1 | n | n | n | n
CC(=O)c1ccc(OCC(O)CN2CCN(Cc3ccccc3)CC2)cc1 (stereo not drawn) | 65.2 | n | n | n
COc1ccc(S(=O)(=O)NC2CCCC2)c(Cl)c1Cl | n | x | n | x
CCCCc1c(C)nc(N)[nH]c1=O | n | 18.4 | n | n
Cc1nn(CC(=O)Nc2ccccc2)c(=O)c2ccccc12 | n | n | n | n
